Counter-ions that a name gives are not always drawn. ± gives the standard deviation of the averaged measurements.
Assays:
Experiment in all cases: cell viability (% of vehicle); higher = less cytotoxic
Conditions in all cases: 10 µM; 72 h
HCI01 = tested on: HCI01 (cells of a triple-negative basal-like breast cancer xenograft)
HCI03 = tested on: HCI03 (cells of an ER-positive luminal breast cancer xenograft)
HCI09 = tested on: HCI09 (cells of a triple-negative luminal androgen receptor type breast cancer xenograft)
HCI13 = tested on: HCI13 (cells of an ER-positive luminal breast cancer xenograft)
HCI16 = tested on: HCI16 (cells of a triple-negative basal-like breast cancer xenograft)
UCD52 = tested on: UCD52 (cells of a triple-negative basal-like breast cancer xenograft)
WHIM2 = tested on: WHIM2 (cells of a triple-negative basal-like breast cancer xenograft)
WHIM30 = tested on: WHIM30 (cells of a triple-negative basal-like breast cancer xenograft)
HCI11 = tested on: HCI11 (cells of an ER-positive luminal breast cancer xenograft)
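Further: PDX cells carrying CMV promoter-driven luciferase, viability read as total photon flux per second by IVIS imaging following D-luciferin, vehicle control 0.1% DMSO.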

Compound | cell viability (HCI01) | cell viability (HCI03) | cell viability (HCI09) | cell viability (HCI13) | cell viability (HCI16) | cell viability (UCD52) | cell viability (WHIM2) | cell viability (WHIM30) | cell viability (HCI11)
CCc1c2c(nc3ccc(OC(=O)N4CCC(N5CCCCC5)CC4)cc13)-c1cc3c(c(=O)n1C2)COC(=O)[C@]3(O)CC [Irinotecan HCl Trihydrate] | 70.8 ± 22 | 165 | 120 ± 25 | 114 ± 15 | 105 | 104 ± 17 | 68 ± 3.8 | 107 ± 19 | 
C#CC1(O)CCC2C3CCC4=CC(=O)CCC4C3CCC21CC (configuration not stated) [Levonorgestrel] | 88.7 ± 25 | 127 | 100 ± 12 |  | 121 | 83.6 ± 6.9 | 91.5 ± 9.7 | 155 ± 2.3 | 88.5
CC1(C)O[C@@H]2C[C@H]3[C@@H]4CCC5=CC(=O)CC[C@]5(C)[C@@]4(F)[C@@H](O)C[C@]3(C)[C@]2(C(=O)CCl)O1 [Halcinonide] | 123 ± 21 | 144 | 146 ± 72 |  |  | 168 ± 24 | 105 ± 1.8 | 177 ± 4.2 | 133
CC(=O)OCC(=O)C1(O)C(C)CC2C3CCC4=CC(=O)C=CC4(C)C3(F)C(O)CC21C (configuration not stated) [Dexamethasone acetate] | 114 ± 33 | 160 | 131 ± 45 |  |  | 149 ± 10 | 119 ± 43 | 149 ± 22 | 138
Nc1nc2[nH][nH]nc-2c(=O)n1 [Azaguanine-8] | 158 ± 48 | 146 | 137 ± 21 | 150 ± 9.1 |  | 102 ± 55 | 96.01 ± 0.31 | 119 ± 14 | 
CCCCC(=O)OC1(C(=O)CO)C(C)CC2C3CCC4=CC(=O)C=CC4(C)C3(F)C(O)CC21C (configuration not stated) [Betamethasone Valerate] | 120 ± 12 | 169 | 148 ± 34 |  |  | 161 ± 9.9 | 88.9 ± 29 | 194 ± 17 | 124
CCC(=O)OC1(C(=O)SCF)C(C)CC2C3CC(F)C4=CC(=O)C=CC4(C)C3(F)C(O)CC21C (configuration not stated) [Fluticasone propionate] | 76.7 ± 52 | 166 | 128 ± 33 |  |  | 128 ± 14 | 102 ± 44 |  | 133
C[C@@H]1C[C@H]2[C@H]3CCC4=CC(=O)C=C[C@]4(C)[C@@]3(F)[C@@H](O)C[C@]2(C)[C@@]1(O)C(=O)CO [Dexamethasone (DHAP)] | 128 ± 28 | 138 | 148 ± 54 |  | 180 | 168.4 ± 1.4 | 83.4 ± 20 | 189 ± 29 | 114
CCC(=O)OC1(C(=O)CCl)C(C)CC2C3CC(F)C4=CC(=O)C=CC4(C)C3(F)C(O)CC21C (configuration not stated) [Halobetasol Propionate] | 159 ± 6.9 | 152 | 133 ± 96 |  |  | 191 ± 18 | 113 ± 9.6 |  | 133
CC(C)n1c(C=CC(O)CC(O)CC(=O)[O-])c(-c2ccc(F)cc2)c2ccccc21.[Na+] (configuration not stated) [Fluvastatin Sodium] | 91.3 ± 15 | 135 | 61.2 ± 11 |  | 135 | 54.9 ± 4.7 | 59.6 ± 0.62 | 113 ± 11 | 
CC1(C)O[C@@H]2C[C@H]3[C@@H]4CCC5=CC(=O)C=C[C@]5(C)[C@@]4(F)[C@@H](O)C[C@]3(C)[C@]2(C(=O)CO)O1 [Triamcinolone Acetonide] | 147.2 ± 1.3 | 171 | 183 ± 20 |  |  | 198 ± 18 | 89.1 ± 12 |  | 111
CC1(C)O[C@@H]2C[C@H]3[C@@H]4C[C@H](F)C5=CC(=O)C=C[C@]5(C)[C@@]4(F)[C@@H](O)C[C@]3(C)[C@]2(C(=O)CO)O1 [Fluocinolone Acetonide] | 84 ± 59 | 154 | 132 ± 27 |  |  | 131 ± 17 | 109 ± 34 |  | 120
CCCCCC(O)C=CC1C(O)CC(=O)C1CCCCCCC(=O)O (configuration not stated) [Alprostadil] | 86.5 ± 76 | 124 | 145 ± 75 |  | 175 | 124 ± 2.3 | 147 ± 12 | 141 ± 4.9 | 104
CC1CC2C3CCC4=CC(=O)C=CC4(C)C3(F)C(O)CC2(C)C1(O)C(=O)CO (configuration not stated) [Betamethasone] | 130 ± 41 | 177 | 145 ± 32 |  |  | 183 ± 2.4 | 130 ± 27 | 184 ± 37 | 175
CCCC(NC(=O)C1C2CCCC2CN1C(=O)C(NC(=O)C(NC(=O)c1cnccn1)C1CCCCC1)C(C)(C)C)C(=O)C(=O)NC1CC1 (configuration not stated) [Telaprevir (VX-950)] | 154 ± 43 | 102 | 80.2 ± 12 | 96.4 ± 12 | 144 | 123 ± 6.4 | 96.2 ± 12 | 165 ± 15 | 
CCC(=O)OCC(=O)C1(OC(=O)CC)C(C)CC2C3CCC4=CC(=O)C=CC4(C)C3(F)C(O)CC21C (configuration not stated) [Betamethasone Dipropionate] | 126 ± 23 | 138 | 150 ± 25 |  |  | 147 ± 14 | 92.3 ± 26 |  | 136
CC(=O)OCC(=O)[C@@]12N=C(C)O[C@@H]1C[C@H]1[C@@H]3CCC4=CC(=O)C=C[C@]4(C)[C@H]3[C@@H](O)C[C@@]12C [Deflazacort] | 107 ± 38 | 141 | 137 ± 32 |  |  |  | 119 ± 14 | 145 ± 3.2 | 133
COCCCOc1ccnc(C[S+]([O-])c2nc3ccccc3[nH]2)c1C (configuration not stated) [Rabeprazole sodium] | 167 ± 75 | 197 | 82.4 ± 28 |  |  | 178 ± 5.8 | 135 ± 15 |  | 115
O=c1c(-n2ccnn2)c[nH]n1-c1cc(N2CCOCC2)ncn1 [Molidustat (BAY85-3934)] | 142 ± 4.8 | 121 | 27.2 ± 1.8 |  |  | 163 ± 3.5 | 104 ± 7.3 |  | 121
Cn1cnc2c(F)c(Nc3ccc(Br)cc3Cl)c(C(=O)NOCCO)cc21 [AZD6244 (Selumetinib)] |  | 83.9 | 82.9 ± 23 | 92.21 ± 0.79 |  | 84.4 ± 13 | 79.7 ± 8.5 |  | 112

Compound | cell viability (HCI01) | cell viability (HCI03) | cell viability (HCI09) | cell viability (HCI13) | cell viability (HCI16) | cell viability (UCD52) | cell viability (WHIM2) | cell viability (WHIM30) | cell viability (HCI11)
Cc1cnc(Nc2ccc(OCCN3CCCC3)cc2)nc1Nc1cccc(S(=O)(=O)NC(C)(C)C)c1 |  | 173 | 133 ± 44 | 61.6 ± 12 | 161 | 196 ± 55 | 43.8 ± 0.93 |  | 138
CCN(CC)CCNC(=O)c1ccc(N)cc1.Cl [Procainamide HCl] | 110 ± 3.9 |  | 108 ± 4.1 | 98 ± 2.4 | 116 | 100 ± 7.8 | 110 ± 10 | 197 ± 10 | 95.8
Nc1nc(NC2CC2)c2ncn(C3C=CC(CO)C3)c2n1.O=S(=O)(O)O (configuration not stated) [Abacavir sulfate] | 161 ± 13 |  |  | 134 ± 16 | 157 | 196 ± 5.3 | 128 ± 5.2 |  | 139
CCC(CO)Nc1nc(NCc2ccccc2)c2ncn(C(C)C)c2n1 (configuration not stated) [Roscovitine (Seliciclib,CYC202)] | 80.4 ± 47 |  | 55.1 ± 22 | 77.4 ± 2.6 | 138 | 145 ± 25 | 90.4 ± 1.3 | 123 ± 4.2 | 176
CCN(CC)CCOc1ccc(C(=C(Cl)c2ccccc2)c2ccccc2)cc1.O=C(O)CC(O)(CC(=O)O)C(=O)O [Clomiphene citrate] |  | 51.5 | 34.9 ± 3.9 | 39.3 ± 1.4 | 134 | 62.5 ± 0.63 | 35.1 ± 12 | 146 ± 15 | 95.8
O=C(C=Cc1cccc(S(=O)(=O)Nc2ccccc2)c1)NO [Belinostat (PXD101)] |  | 104 | 39.6 ± 33 | 55.1 ± 25 |  |  | 43.7 ± 1.1 |  | 6.42
COc1ccc(-c2cc(=O)c3c(O)cc(O)cc3o2)cc1O [Diosmetin] | 169 ± 46 |  | 170 ± 120 |  | 181 |  |  |  | 
CN(C)Cc1c(C(=O)NCCOc2ccc(C(=O)NO)cc2)oc2ccccc12 |  | 128 | 70.8 ± 49 | 56.1 ± 17 |  |  | 80.6 ± 8.5 |  | 9.68
Cc1nnc(C(C)C)n1C1CC2CCC(C1)N2CCC(NC(=O)C1CCC(F)(F)CC1)c1ccccc1 (configuration not stated) [Maraviroc] | 110 ± 12 |  | 95.9 ± 3.6 | 73.7 ± 15 | 163 | 88.8 ± 1.3 | 91.4 ± 26 | 123 ± 18 | 129
COc1ccccc1Oc1c(NS(=O)(=O)c2ccc(C(C)(C)C)cc2)nc(-c2ncccn2)nc1OCCO.O [Bosentan Hydrate] |  | 124 | 87.8 ± 26 | 172 ± 36 |  | 125 ± 8.9 | 87.1 ± 8.3 | 184 ± 2.7 | 101
CC1(C)CCC(CN2CCN(c3ccc(C(=O)NS(=O)(=O)c4ccc(NCC5CCOCC5)c([N+](=O)[O-])c4)c(Oc4cnc5[nH]ccc5c4)c3)CC2)=C(c2ccc(Cl)cc2)C1 | 83.9 ± 55 |  | 61.5 ± 30 | 129 ± 10 | 80 | 101 ± 14 | 151 ± 32 | 99.4 ± 53 | 68.4
CN1CCN(c2ccc3c(c2)NC(=C2C(=O)N=c4cccc(F)c4=C2N)N3)CC1 [Dovitinib (TKI-258, CHIR-258)] | 92.5 ± 18 |  | 49.8 ± 24 |  |  | 125 ± 32 | 69.8 ± 20 | 104 ± 1.8 | 79
Cl.Nc1ccc(N=Nc2ccccc2)c(N)n1 [Phenazopyridine HCl] | 196 ± 12 |  |  |  | 200 |  | 191 ± 47 |  | 136
O=C(C=CC=Cc1ccc2c(c1)OCO2)N1CCCCC1 [Piperine] | 158 ± 4 |  |  |  | 131 |  | 117 ± 0.57 | 111.83 ± 0.044 | 134
CC(C)Cc1ccc(C(C)C(=O)O)cc1.NCCCCC(N)C(=O)O (configuration not stated) [Ibuprofen Lysine] |  | 130 | 106 ± 12 | 131 ± 6.2 | 162 | 132 ± 29 | 84.8 ± 3.6 | 170 ± 23 | 138
CC=C1NC(=O)C2CSSCCC=CC(CC(=O)NC(C(C)C)C(=O)N2)OC(=O)C(C(C)C)NC1=O (configuration not stated) [Romidepsin (FK228, depsipeptide)] |  | 177 | 77.5 ± 29 | 66.1 ± 6.7 |  |  | 34.4 ± 4.2 |  | 
CCn1cc(C(=O)O)c(=O)c2cnc(N3CCCC3)nc21 [Piromidic Acid] | 151 ± 52 |  | 132 ± 5 | 171 ± 27 | 125 | 145 ± 4.4 |  |  | 110
COC1=CC(=O)C[C@@H](C)[C@]12Oc1c(Cl)c(OC)cc(OC)c1C2=O [Griseofulvin] | 127 ± 7.9 |  | 141 ± 30 | 128 ± 5.8 | 128 | 136 ± 24 | 121 ± 36 | 190 ± 15 | 98.7
Nc1ccccc1NC(=O)c1ccc(CNC(=O)OCc2cccnc2)cc1 [Entinostat (MS-275,SNDX-275)] |  | 109 | 119 ± 130 | 58.7 ± 7.4 |  |  | 75.7 ± 17 |  | 
N#CCC(C1CCCC1)n1cc(-c2ncnc3[nH]ccc23)cn1 (configuration not stated) |  | 185 | 106 ± 19 | 76.1 ± 14 | 106 | 117.7 ± 0.47 | 134 ± 12 | 187.4 ± 1.7 | 129

— the supplement of paper PMC6992640
